In this test the target is T1, ACLY (UniProt P53396).
T1 sequence (whole entry): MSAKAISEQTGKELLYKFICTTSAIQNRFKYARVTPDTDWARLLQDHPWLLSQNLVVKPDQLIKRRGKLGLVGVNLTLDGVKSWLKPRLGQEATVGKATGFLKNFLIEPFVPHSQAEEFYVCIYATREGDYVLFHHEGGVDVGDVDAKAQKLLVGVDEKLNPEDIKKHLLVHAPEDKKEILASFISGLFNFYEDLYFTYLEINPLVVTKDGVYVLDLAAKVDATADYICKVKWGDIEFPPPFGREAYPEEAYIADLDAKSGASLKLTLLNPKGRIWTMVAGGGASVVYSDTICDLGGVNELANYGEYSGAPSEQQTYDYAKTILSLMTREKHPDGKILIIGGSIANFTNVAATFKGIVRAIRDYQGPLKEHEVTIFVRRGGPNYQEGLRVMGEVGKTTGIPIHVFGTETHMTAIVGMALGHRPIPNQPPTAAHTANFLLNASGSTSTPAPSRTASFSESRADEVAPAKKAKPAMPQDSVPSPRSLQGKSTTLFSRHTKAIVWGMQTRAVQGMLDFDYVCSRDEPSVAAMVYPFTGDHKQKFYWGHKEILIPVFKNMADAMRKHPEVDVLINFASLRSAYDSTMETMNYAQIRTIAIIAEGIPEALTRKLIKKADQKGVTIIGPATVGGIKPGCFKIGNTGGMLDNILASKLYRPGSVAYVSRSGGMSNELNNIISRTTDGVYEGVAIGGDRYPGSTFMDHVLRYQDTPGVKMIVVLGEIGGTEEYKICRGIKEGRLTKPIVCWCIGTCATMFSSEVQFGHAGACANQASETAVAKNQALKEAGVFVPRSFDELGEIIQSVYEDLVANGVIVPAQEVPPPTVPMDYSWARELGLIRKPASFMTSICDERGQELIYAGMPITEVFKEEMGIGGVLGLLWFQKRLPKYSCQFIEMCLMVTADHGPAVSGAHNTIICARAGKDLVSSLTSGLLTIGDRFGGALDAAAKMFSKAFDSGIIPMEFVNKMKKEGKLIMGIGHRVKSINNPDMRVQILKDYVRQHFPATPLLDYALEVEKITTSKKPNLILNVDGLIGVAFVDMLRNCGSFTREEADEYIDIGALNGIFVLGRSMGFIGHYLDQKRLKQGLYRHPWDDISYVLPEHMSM
As to the kind of experiment: NP40-soluble protein abundance relative to vehicle (solubility fold change) (ratio); higher = more soluble protein in presence of GTP. The method, then: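 Solubility proteome profiling in Jurkat crude lysate. Lysate was treated with Mg-GTP (0.1-10 mM) for 10 min at room temperature and 3 min at 37 °C, then solubilised with 0.8% NP40 and benzonase, followed by ultracentrifugation. Proteins were quantified by TMT10 LC-MS/MS; the value is the NP40-soluble abundance relative to the NP40-processed vehicle, from 3 independent experiments.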

Each structure is given as a SMILES string. ± gives the standard deviation of the averaged measurements. Of roughly 5,400 targets only a part is listed; those with the largest changes were picked by preference.

With `Nc1nc2c(ncn2[C@@H]2O[C@H](COP(=O)(O)OP(=O)(O)OP(=O)(O)O)[C@@H](O)[C@H]2O)c(=O)[nH]1` [guanosine triphosphate], the NP40-soluble protein abundance (concentration: 0.1mM) came out at 1.06 ± 0.044; the NP40-soluble protein abundance (concentration: 0.5mM) is 1.08 ± 0.088; the NP40-soluble protein abundance (concentration: 1mM) was 0.972 ± 0.084; the NP40-soluble protein abundance (concentration: 2mM) worked out at 0.968 ± 0.11; the NP40-soluble protein abundance (concentration: 4mM) was 0.991 ± 0.084; the NP40-soluble protein abundance (concentration: 6mM) worked out at 0.963 ± 0.11. The NP40-soluble protein abundance reads like this: (concentration: 8mM) 0.97 ± 0.065; (concentration: 10mM) 0.906 ± 0.07.
